The text below walks through data of PubChem BioAssay AID588473 (Sanford-Burnham Center for Chemical Genomics, 2011).

The campaign covered roughly 350,000 compounds. About 1,600 (0.46%) were called active. The sample holds actives, similar compounds and a random draw of the others, so the mix is not that of the screen.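 The calls were made as follows: active = activation of at least 50%, plus an integration ratio under a set limit after plate pattern correction; inactive = the rest.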

The test system of this test is CRF-binding protein / CRF receptor 2 complex (human). In words: agonists of CRF-BP/CRF-R2 complex, primary screen, cell-based, HEK293, calcium dye fluorescence, uHTS (AID 588473).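 Also: plate controls were neutral control wells without compound for no effect and CRF at EC100 for full effect.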 The following applies: calcium dye fluorescence (FLIPR), at 13.2 µM, hits give high values, percent of saturating CRF peptide response.
Take `O=C(NC(=S)NC1CCS(=O)(=O)C1)c1cccc([N+](=O)[O-])c1` (stereo not given): the activation is 0.96% (inactive).

With `COc1ccccc1CNC(=O)c1cc(=O)c2ccccc2o1`, the activation is -1.3% (inactive).

Take `O=C(NCCc1ccccc1Cl)C1CCC(=O)N(CCCc2ccccc2)C1` (stereo not given): the activation was -1.43% (inactive).

In the case of `COc1ccccc1N(CC(=O)N1CCCCC1)S(=O)(=O)c1ccccc1`, the activation was 59.4% (active).

Consider `O=C(/C=C(O)/C=C/c1ccc(O)cc1)/C=C/c1ccc(O)cc1`, for which the activation is 123% (active).

Turning to `COC(=O)C1(O)CC(C(C)C)=NN1C(=O)c1ccc(Cl)cc1` (stereo not given), the activation was 0.23% (inactive).

On to `COC(=O)c1cc(C(=O)OCC(=O)Nc2cc(C)on2)cc([N+](=O)[O-])c1`, for which the activation is -3.69% (inactive).

In the case of `CC(C)NS(=O)(=O)c1ccc(NC(=O)C2CCCCC2)cc1`, the activation was 1.98% (inactive).

For the molecule `COc1ccc(C2=CC(c3cccc(OC)c3)n3nnnc3N2)cc1` (stereo not given), the activation is 69.7% (active).

For `CCCn1c(C)cc(/C=C(\C#N)C(=O)OCC(=O)N(C)c2c(N)n(Cc3ccccc3)c(=O)[nH]c2=O)c1C`, the activation is -1.33% (inactive).

For the molecule `Cc1cc(C)c(S(=O)(=O)NCC(c2ccc3c(c2)OCO3)N2CCOCC2)c(C)c1` (stereo not given), the activation is -1.15% (inactive).

Regarding `CCOc1ccccc1NC(=S)NC(=O)CCc1ccccc1`, the activation is 0.36% (inactive).

Take `COc1ccc(SCCN2CCN(CC(C)C)CCC2=O)cc1`: the activation is -0.91% (inactive).

On to `COc1cccc(/C=C2\SC(=S)N(CCCC(=O)N3CCOCC3)C2=O)c1`, for which the activation was 2.11% (inactive).

Turning to `Cc1ccc(NC(=O)C(C)c2cccc(C(=O)c3ccccc3)c2)cc1` (stereo not given), the activation was -1.3% (inactive).

Turning to `CCN(CC)c1ccc(C(=O)N/N=C(\C)c2cccc(OC)c2)cc1`, the activation is 0.09% (inactive).

Turning to `Nc1cc(=O)n(Cc2ccccc2)c(=O)n1Cc1ccccc1`, the activation was -0.25% (inactive).

As for `COc1cc([N+](=O)[O-])cc([N+](=O)[O-])c1NC(=O)N1CCOCC1`, the activation is -0.3% (inactive).

Regarding `Cc1cccc(C(C)C)c1NC(=O)COC(=O)C1CC(=O)N(Cc2ccccc2)C1` (stereo not given), the activation is -1.23% (inactive).

On to `CCCCNC(=O)c1ccccc1NC(=O)c1ccccc1N(C)S(C)(=O)=O`, for which the activation is -1.79% (inactive).

In the case of `O=C(OCCN=C1NS(=O)(=O)c2ccccc21)c1cccc([N+](=O)[O-])c1`, the activation is -1.89% (inactive).

Regarding `CCOc1ccccc1C1CC(c2ccccc2)Nc2nc(N)nn21` (stereo not given), the activation is 8.41% (inactive).

Consider `c1ccc(C(=NNc2nc3ccccc3s2)c2ccccn2)cc1`, for which the activation is 5.4% (inactive).

As for `NC(=O)c1cc(-c2cccnc2)nc2ccc(Br)cc12`, the activation is -0.32% (inactive).

With `Cc1ccccc1Cn1nc(C)c(NC(=O)C(F)(F)F)c1C`, the activation is -0.93% (inactive).

`CN1C(=O)/C(=C\c2ccc(-c3ccccc3)o2)SC1=S`: the activation is 177% (active).

Take `O=C(O)c1ccc(S(=O)(=O)c2ccccc2)s1`: the activation was 0.6% (inactive).

Take `CNc1nc2c(C)cccn2c(=O)c1C=Nc1ccc(OC)cc1`: the activation is -0.9% (inactive).

As for `CC(C(=O)N1CCN(c2ccccc2F)CC1)c1ccc([N+](=O)[O-])cc1` (stereo not given), the activation was -0.08% (inactive).

With `CC(OC(=O)CN1C(=O)C2CCCCC2C1=O)C(=O)Nc1ncc(Cl)cc1Cl` (stereo not given), the activation was 0.41% (inactive).

On to `Cc1cccn2c(=O)c3cc(C#N)c(=NC(=O)c4cccnc4)n(CC4CCCO4)c3nc12` (stereo not given), for which the activation is 56.4% (active).

As to `C[n+]1ccc(/C=C/c2c[nH]c3ccccc23)cc1`, the activation was 61.1% (active).

`CC(C)CC(=O)NC(=S)NNC(=O)c1cccc([N+](=O)[O-])c1`: the activation was 55% (active).

On to `CC1(C)Cc2c(sc(NC(=O)C(=O)NCC3CCCO3)c2C(=O)O)CO1` (stereo not given), for which the activation was 1.19% (inactive).

Consider `COc1cc(-c2nnc(NC(=O)CS(=O)(=O)c3ccc(Cl)cc3)o2)cc(OC)c1OC`, for which the activation is 3.74% (inactive).

`CC(=O)Nc1ccc(S(=O)(=O)N(C)c2ccc(OCC(=O)OCC(=O)N3CCCCC3)cc2)cc1`: the activation was -1.11% (inactive).

Turning to `O=[N+]([O-])c1cc(S(=O)(=O)NCCc2ccccn2)ccc1Cl`, the activation is 1.07% (inactive).

For `O=c1oc2ccccc2c(=O)c2ccccc12`, the activation was 0% (inactive).

`Cc1ccc2oc(=O)ccc2c1`: the activation is -1.36% (inactive).

Regarding `CC(C)[C@H](NC(=O)N1c2ccccc2NC(=O)[C@@H]1C(C)C)C(=O)N[C@H](C(=O)O)c1ccccc1`, the activation was 0.51% (inactive).

Regarding `Cc1nn(C)cc1/C=C1\CCC/C(=C\c2cn(C)nc2C)C1=O`, the activation was 0.2% (inactive).

As to `COC1=C/C(=C/c2c(N)n3nc(CC(=O)N4CCOCC4)sc3nc2=O)C=CC1=O`, the activation is 9.37% (inactive).

Regarding `Cc1ccc(O)c(NC(=S)NC(=O)COc2ccc(Br)cc2)c1`, the activation is 195% (active).

`O=C(Nc1cccc(Cl)c1)Nc1ccccc1NS(=O)(=O)c1cccs1`: the activation was 38.9% (inactive).

Regarding `Cn1cccc1C(=O)NNC(=O)COc1ccc(Br)cc1`, the activation is 0.35% (inactive).

For `CN(Cc1ccccc1Cl)C(=O)C1CCC(=O)N(CCc2cccc(F)c2)C1` (stereo not given), the activation was 0.61% (inactive).

For the molecule `CCCCN1C[C@H](c2ccc(Br)cc2)[C@@H](CC(=O)Nc2ccc(Br)cc2)C1=O`, the activation is -0.04% (inactive).

`CCN(CC)c1ccc2cc(C(N)=O)/c(=N\NC(=O)c3ccncc3)oc2c1`: the activation was 264% (active).

Consider `CCOc1ccc2nc(NCCNC(=O)C(C)(C)C)c(C)cc2c1`, for which the activation is 0.31% (inactive).

Turning to `COc1ccc(-c2onc3ccc(C(C)=O)cc23)cc1`, the activation is 100% (active).

For the molecule `Cc1c(NC(=O)C(=O)N/N=C/c2cccs2)c(=O)n(-c2ccccc2)n1C`, the activation was 4.78% (inactive).

As for `Cc1ccc(C(=O)N/C(=C\c2cccs2)C(=O)NCCc2ccccn2)cc1C`, the activation is -0.29% (inactive).

With `CC(Nc1ccc([N+](=O)[O-])cc1[N+](=O)[O-])c1ccccc1` (stereo not given), the activation is -3.71% (inactive).

Take `CC1CN(Cc2ccccc2)C(=S)NC1=O` (stereo not given): the activation was -2.85% (inactive).

On to `CCCS(=O)(=O)N1CCCC(C(=O)NCCN2CCCCC2C)C1` (stereo not given), for which the activation is 2.69% (inactive).
